Measured values from PubChem BioAssay (NCI).
About 83,000 compounds went through this panel and 20% of them were active in at least one assay; those are over-represented in the sample as a whole.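 Note: values are percent growth. 100 is the growth of untreated cells, values between 100 and 0 indicate rising inhibition; between -100 and 0 indicates cell death.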 Calls of active or inactive are those of the source. Rule for the calls: active = growth percent below 10; inactive = the rest.

Each compound was assayed on MCF7 breast (assay: NCI-60 one-dose screen, 48 h (100 = growth as untreated, 0 = no growth, -100 = all killed)). Details: 10 µM unless noted.
`CC(Br)C(O)c1cc2c(cc1Br)OCO2` (stereo not drawn) was tested, and the growth was 93% (inactive).
`OC1CC2c3ccccc3C1c1ccccc12` (stereo not drawn) was tested, and the growth was 98.8% (inactive).
For `Cc1cc(C)c(S(=O)(=O)N2CCN(c3cc4c(cc3F)c(=O)c(C(=O)O)cn4C3CC3)CC2)c(C)c1`, the growth was 54% (inactive).
In the case of `O=C(c1ccccc1)C(Cl)C(Cl)c1ccccc1` (stereo not drawn), the growth is reported as 9.18% (active).
With `Cc1cc(Cl)ccc1OC(C)C(=O)Nc1nnc(C2CC2)s1` (stereo not drawn) the growth was 112% (inactive).
For `Cc1sc2nc(CSc3nnc(-c4ccco4)o3)[nH]c(=O)c2c1C`, the growth was 104% (inactive).
In the case of `CCCCCCCCCCCCCCCCCCOc1cccc(CCOP(=O)(O)OCC[N+](C)(C)C)c1`, the growth is reported as 88.8% (inactive).
For `C=CCOc1ccc(/C(O)=C2\C(=O)C(=O)N(c3nccs3)C2c2ccccc2F)cc1` (stereo not drawn), the growth was 112% (inactive).
In the case of `CC/C(=C(\c1ccc(O)cc1)c1ccc(OCCN(C)CCN(C)C(=O)CCC(=O)c2c(C)[nH]c(/C=C3\N=C(c4ccc[nH]4)C=C3OC)c2C)cc1)c1ccccc1`, the growth is reported as 34.3% (inactive).
For `Cc1ccc(Oc2nc3ccccc3cc2-c2nnc(Cn3c(COc4ccccc4)nc4ccccc43)o2)cc1`, the growth was 11.6% (inactive).
In the case of `CCOC(=O)c1cc(/C(=N\O)c2cc(OC)c(OC)c(OC)c2)n2cc(C)cc(C)c12`, the growth is reported as 13.6% (inactive).
`NC(=O)c1ccc2c(c1)OCO2` was tested, and the growth was 95.6% (inactive).
In the case of `NC(=O)NNC(=O)c1ccccc1`, the growth is reported as 100% (inactive).
For `O=c1c2cccc3c(Nc4ccc(F)cc4)ccc(c32)c2nc3ccccc3n12`, the growth was 10.1% (inactive).
With `C=C1C(=O)O[C@H]2[C@H]1CC/C(COC(=O)NCc1cc(OC)c(OC)c(OC)c1)=C\CC[C@@]1(C)O[C@@H]21` the growth was 17% (inactive).
In the case of `Cc1cc(C(=O)O)c(N)c(C)n1`, the growth is reported as 93.6% (inactive).
`Cc1ccc(Nc2ncnc3c2sc2ncccc23)cc1` was tested, and the growth was 92.8% (inactive).
With `O=C1CCC(=O)N1Cc1ccccc1` the growth was 91.5% (inactive).
`COc1ncc(-c2ccc3ncnc(Nc4cccc(Cl)c4)c3c2)cc1NS(=O)(=O)C1CC1` was tested, and the growth was 7.65% (active).
For `O=C(Nc1ccc(I)cc1)c1cccc([N+](=O)[O-])c1O`, the growth was 7.91% (active).
In the case of `COc1cc(NC(=O)CCl)ccc(=O)c1`, the growth is reported as 56.8% (inactive).
With `COc1ccc(/C=C/c2nc(N3CCOCC3)c3nc(Cl)c(Cl)cc3n2)cc1OC` the growth was 111% (inactive).
For `CCCCCCCC/C=C\CCCCCCCCOc1ccccc1CCOP(=O)(O)OCC[N+](C)(C)C`, the growth was 74.2% (inactive).
In the case of `COC(=O)c1ccc(C)cc1`, the growth is reported as 91.7% (inactive).
With `COc1ccc(/C(=N/O)c2cc(OC)c(OC)c(OC)c2)c(OC)c1N` the growth was 21% (inactive).
With `COc1ccc(C2CC(=O)Nc3c2c(C)nn3-c2nc3ccccc3[nH]2)cc1OC` (stereo not drawn) the growth was 46.4% (inactive).
In the case of `C=C1C(=O)O[C@H]2[C@H]1CC/C(COC(=O)NCCc1cccc(OC)c1)=C\CC[C@@]1(C)O[C@@H]21`, the growth is reported as 14.7% (inactive).
`COc1ccc(-c2cn[nH]c2-c2cc(OC)c3c(c2)OCCO3)cc1` was tested, and the growth was 19.6% (inactive).
In the case of `CCN(Cc1ccccc1)c1ccc(SC#N)cc1`, the growth is reported as 75.3% (inactive).
In the case of `Cc1ccc2c(c1)C(C)Cc1c(ncnc1-n1cnc3ccccc31)N2C` (stereo not drawn), the growth is reported as 13.5% (inactive).
For `Cc1nc2sccn2c1-c1csc(Nc2ccccc2Cl)n1`, the growth was 33.9% (inactive).
For `C=CCc1cc(Cl)cc2c(OC(C)=O)c(C(C)=O)c(-c3ccccc3)nc12`, the growth was 82.1% (inactive).
For `Cc1nc2scc(-c3ccccc3)n2c(=O)c1CCO`, the growth was 88.9% (inactive).
For `COc1ccc(/C=C\c2cc(OC)c(OC)c(OC)c2)c(NS(=O)(=O)c2ccc(C(C)(C)C)cc2)c1O`, the growth was 10.1% (inactive).
For `CCCCCCOc1ccc(C2(Cl)c3ccccc3N(C)c3ccccc32)cc1`, the growth was 0.626% (active).
`CC(C)C[C@H](NC(=O)[C@H](Cc1ccccc1)n1ccc(N2CCCCC2)cc1=O)B(O)O` was tested, and the growth was 31.3% (inactive).
With `Cc1ccccc1C(=O)c1ccccc1C(=O)O` the growth was 100% (inactive).
`CC1CCc2c(sc(NC(=O)CSc3nnc4ccccn34)c2C(N)=O)C1` (stereo not drawn) was tested, and the growth was 96% (inactive).
With `COc1ccc2c(c1)C=CC(C#N)N2C(=O)c1ccccc1` (stereo not drawn) the growth was 15% (inactive).

Each compound was assayed on HCT-116 colon in the same assay as above. Details: 10 µM unless noted.
For `CC(Br)C(O)c1cc2c(cc1Br)OCO2` (stereo not drawn), the growth was 101% (inactive).
`OC1CC2c3ccccc3C1c1ccccc12` (stereo not drawn) was tested, and the growth was 103% (inactive).
In the case of `Cc1cc(C)c(S(=O)(=O)N2CCN(c3cc4c(cc3F)c(=O)c(C(=O)O)cn4C3CC3)CC2)c(C)c1`, the growth is reported as 32.2% (inactive).
`O=C(c1ccccc1)C(Cl)C(Cl)c1ccccc1` (stereo not drawn) was tested, and the growth was 7.77% (active).
`Cc1cc(Cl)ccc1OC(C)C(=O)Nc1nnc(C2CC2)s1` (stereo not drawn) was tested, and the growth was 94.7% (inactive).
In the case of `Cc1sc2nc(CSc3nnc(-c4ccco4)o3)[nH]c(=O)c2c1C`, the growth is reported as 115% (inactive).
In the case of `CCCCCCCCCCCCCCCCCCOc1cccc(CCOP(=O)(O)OCC[N+](C)(C)C)c1`, the growth is reported as 70% (inactive).
In the case of `C=CCOc1ccc(/C(O)=C2\C(=O)C(=O)N(c3nccs3)C2c2ccccc2F)cc1` (stereo not drawn), the growth is reported as 95.4% (inactive).
For `CC/C(=C(\c1ccc(O)cc1)c1ccc(OCCN(C)CCN(C)C(=O)CCC(=O)c2c(C)[nH]c(/C=C3\N=C(c4ccc[nH]4)C=C3OC)c2C)cc1)c1ccccc1`, the growth was 65.2% (inactive).
With `Cc1ccc(Oc2nc3ccccc3cc2-c2nnc(Cn3c(COc4ccccc4)nc4ccccc43)o2)cc1` the growth was -2.01% (active).
With `CCOC(=O)c1cc(/C(=N\O)c2cc(OC)c(OC)c(OC)c2)n2cc(C)cc(C)c12` the growth was -6.14% (active).
`NC(=O)c1ccc2c(c1)OCO2` was tested, and the growth was 101% (inactive).
In the case of `NC(=O)NNC(=O)c1ccccc1`, the growth is reported as 99.7% (inactive).
With `O=c1c2cccc3c(Nc4ccc(F)cc4)ccc(c32)c2nc3ccccc3n12` the growth was 93.9% (inactive).
With `C=C1C(=O)O[C@H]2[C@H]1CC/C(COC(=O)NCc1cc(OC)c(OC)c(OC)c1)=C\CC[C@@]1(C)O[C@@H]21` the growth was 18.7% (inactive).
For `Cc1cc(C(=O)O)c(N)c(C)n1`, the growth was 102% (inactive).
`Cc1ccc(Nc2ncnc3c2sc2ncccc23)cc1` was tested, and the growth was 106% (inactive).
With `O=C1CCC(=O)N1Cc1ccccc1` the growth was 98.6% (inactive).
With `COc1ncc(-c2ccc3ncnc(Nc4cccc(Cl)c4)c3c2)cc1NS(=O)(=O)C1CC1` the growth was 49.2% (inactive).
`O=C(Nc1ccc(I)cc1)c1cccc([N+](=O)[O-])c1O` was tested, and the growth was 8.14% (active).
With `COc1cc(NC(=O)CCl)ccc(=O)c1` the growth was 62.6% (inactive).
For `COc1ccc(/C=C/c2nc(N3CCOCC3)c3nc(Cl)c(Cl)cc3n2)cc1OC`, the growth was 89.3% (inactive).
With `CCCCCCCC/C=C\CCCCCCCCOc1ccccc1CCOP(=O)(O)OCC[N+](C)(C)C` the growth was 27.2% (inactive).
`COC(=O)c1ccc(C)cc1` was tested, and the growth was 101% (inactive).
`COc1ccc(/C(=N/O)c2cc(OC)c(OC)c(OC)c2)c(OC)c1N` was tested, and the growth was 20.6% (inactive).
For `COc1ccc(C2CC(=O)Nc3c2c(C)nn3-c2nc3ccccc3[nH]2)cc1OC` (stereo not drawn), the growth was 17.4% (inactive).
For `C=C1C(=O)O[C@H]2[C@H]1CC/C(COC(=O)NCCc1cccc(OC)c1)=C\CC[C@@]1(C)O[C@@H]21`, the growth was -63.9% (active).
`COc1ccc(-c2cn[nH]c2-c2cc(OC)c3c(c2)OCCO3)cc1` was tested, and the growth was 10.5% (inactive).
`CCN(Cc1ccccc1)c1ccc(SC#N)cc1` was tested, and the growth was 43.7% (inactive).
For `Cc1ccc2c(c1)C(C)Cc1c(ncnc1-n1cnc3ccccc31)N2C` (stereo not drawn), the growth was 5.53% (active).
With `Cc1nc2sccn2c1-c1csc(Nc2ccccc2Cl)n1` the growth was 27.8% (inactive).
In the case of `C=CCc1cc(Cl)cc2c(OC(C)=O)c(C(C)=O)c(-c3ccccc3)nc12`, the growth is reported as 105% (inactive).
For `Cc1nc2scc(-c3ccccc3)n2c(=O)c1CCO`, the growth was 101% (inactive).
In the case of `COc1ccc(/C=C\c2cc(OC)c(OC)c(OC)c2)c(NS(=O)(=O)c2ccc(C(C)(C)C)cc2)c1O`, the growth is reported as 13.4% (inactive).
With `CCCCCCOc1ccc(C2(Cl)c3ccccc3N(C)c3ccccc32)cc1` the growth was 16.1% (inactive).
`CC(C)C[C@H](NC(=O)[C@H](Cc1ccccc1)n1ccc(N2CCCCC2)cc1=O)B(O)O` was tested, and the growth was 2.64% (active).
In the case of `Cc1ccccc1C(=O)c1ccccc1C(=O)O`, the growth is reported as 103% (inactive).
With `CC1CCc2c(sc(NC(=O)CSc3nnc4ccccn34)c2C(N)=O)C1` (stereo not drawn) the growth was 104% (inactive).
For `COc1ccc2c(c1)C=CC(C#N)N2C(=O)c1ccccc1` (stereo not drawn), the growth was 8.13% (active).
